From the supplement of paper PMC6411743
± gives the standard deviation of the averaged measurements. Targets with the largest changes are over-represented here; the source holds about 5,400 in all.

Compound: Nc1nc2c(ncn2[C@@H]2O[C@H](COP(=O)(O)OP(=O)(O)OP(=O)(O)O)[C@@H](O)[C@H]2O)c(=O)[nH]1 [guanosine triphosphate]
Test: NP40-soluble protein abundance relative to vehicle (solubility fold change) (ratio); higher = more soluble protein in presence of GTP
Method: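 Solubility proteome profiling in Jurkat crude lysate. Lysate was treated with Mg-GTP (0.1-10 mM) for 10 min at room temperature and 3 min at 37 °C, then solubilised with 0.8% NP40 and benzonase, followed by ultracentrifugation. Proteins were quantified by TMT10 LC-MS/MS; the value is the NP40-soluble abundance relative to the NP40-processed vehicle, from 3 independent experiments.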

Sequence of UniProt Q96ME7 (Q96ME7 whole entry, one chain of several): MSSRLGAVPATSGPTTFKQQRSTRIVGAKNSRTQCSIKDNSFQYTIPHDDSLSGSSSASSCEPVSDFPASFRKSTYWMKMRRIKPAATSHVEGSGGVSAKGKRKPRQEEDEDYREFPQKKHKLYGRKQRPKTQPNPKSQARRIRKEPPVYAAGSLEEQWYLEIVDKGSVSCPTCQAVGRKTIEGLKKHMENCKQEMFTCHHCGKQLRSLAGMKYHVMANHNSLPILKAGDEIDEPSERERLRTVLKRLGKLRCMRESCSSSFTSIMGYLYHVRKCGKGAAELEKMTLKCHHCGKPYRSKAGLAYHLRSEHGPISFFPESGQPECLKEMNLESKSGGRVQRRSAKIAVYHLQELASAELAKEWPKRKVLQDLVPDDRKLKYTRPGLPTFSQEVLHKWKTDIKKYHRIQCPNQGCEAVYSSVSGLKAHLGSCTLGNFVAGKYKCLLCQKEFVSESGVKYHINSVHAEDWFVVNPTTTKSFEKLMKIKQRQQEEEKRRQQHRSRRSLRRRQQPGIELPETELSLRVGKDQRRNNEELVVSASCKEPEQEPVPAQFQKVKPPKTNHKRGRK
Sequence of UniProt Q9UHB6 (Q9UHB6 whole entry, one chain of several): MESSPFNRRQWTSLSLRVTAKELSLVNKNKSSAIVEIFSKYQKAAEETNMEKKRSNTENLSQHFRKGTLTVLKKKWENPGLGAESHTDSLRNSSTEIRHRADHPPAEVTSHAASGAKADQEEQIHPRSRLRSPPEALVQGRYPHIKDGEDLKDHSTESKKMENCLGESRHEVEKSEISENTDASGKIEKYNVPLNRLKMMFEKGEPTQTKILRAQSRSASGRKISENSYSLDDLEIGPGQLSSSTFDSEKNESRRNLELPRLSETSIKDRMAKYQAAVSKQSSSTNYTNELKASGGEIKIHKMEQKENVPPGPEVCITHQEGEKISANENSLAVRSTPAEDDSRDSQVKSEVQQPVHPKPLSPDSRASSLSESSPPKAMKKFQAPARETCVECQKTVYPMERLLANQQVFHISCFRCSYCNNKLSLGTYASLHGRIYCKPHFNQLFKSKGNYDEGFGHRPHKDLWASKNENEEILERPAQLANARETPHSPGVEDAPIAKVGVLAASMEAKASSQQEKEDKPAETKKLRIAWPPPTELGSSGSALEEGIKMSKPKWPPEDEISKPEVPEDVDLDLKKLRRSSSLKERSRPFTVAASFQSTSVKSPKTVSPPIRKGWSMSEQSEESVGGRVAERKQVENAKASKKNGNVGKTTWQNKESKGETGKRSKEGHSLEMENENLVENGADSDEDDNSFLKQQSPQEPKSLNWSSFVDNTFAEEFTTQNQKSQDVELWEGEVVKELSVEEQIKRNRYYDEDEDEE
Sequence of UniProt P49585 (P49585 whole entry, one chain of several): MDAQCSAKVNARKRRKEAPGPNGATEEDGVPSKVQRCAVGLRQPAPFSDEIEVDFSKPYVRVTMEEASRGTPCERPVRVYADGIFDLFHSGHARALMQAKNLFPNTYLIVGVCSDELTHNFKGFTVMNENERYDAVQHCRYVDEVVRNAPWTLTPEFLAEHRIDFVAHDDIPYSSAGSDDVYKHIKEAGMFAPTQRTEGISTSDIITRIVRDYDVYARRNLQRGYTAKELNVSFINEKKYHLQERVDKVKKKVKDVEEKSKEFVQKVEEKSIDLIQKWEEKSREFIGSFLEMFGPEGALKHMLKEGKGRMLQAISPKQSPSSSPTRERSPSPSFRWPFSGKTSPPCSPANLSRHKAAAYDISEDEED

Target	NP40-soluble protein abundance (concentration: 0.1mM)	NP40-soluble protein abundance (concentration: 0.5mM)	NP40-soluble protein abundance (concentration: 1mM)	NP40-soluble protein abundance (concentration: 2mM)	NP40-soluble protein abundance (concentration: 4mM)	NP40-soluble protein abundance (concentration: 6mM)	NP40-soluble protein abundance (concentration: 8mM)	NP40-soluble protein abundance (concentration: 10mM)
F8VQE1|Q9UHB6|Q9UHB6-2|Q9UHB6-4|Q9UHB6-5 (UniProt Q9UHB6)	0.977 ± 0.045	0.955 ± 0.12	1.16 ± 0.11	1.16 ± 0.1	1.35 ± 0.12	1.71 ± 0.067	1.95 ± 0.29	2.21 ± 0.23
C9J050|C9JEJ2|P49585 (UniProt P49585)	1.01 ± 0.094	0.986 ± 0.078	0.953 ± 0.074	0.945 ± 0.077	0.992 ± 0.073	0.942 ± 0.058	0.942 ± 0.079	0.936 ± 0.054
A0A0A6YYH1|H0YLI7|P59780|Q7Z6K5-2 (UniProt Q7Z6K5+P59780+H0YLI7)	1.04 ± 0.012	1.07 ± 0.045	1.06 ± 0.099	1.03 ± 0.044	0.986 ± 0.04	1.01 ± 0.076	0.989 ± 0.017	0.992 ± 0.049
G3XAG1|Q96ME7|Q96ME7-3 (UniProt Q96ME7)	1.1 ± 0.013	1.17 ± 0.055	1.27 ± 0.04	1.445 ± 0.014	1.74 ± 0.059	1.88 ± 0.079	2.01 ± 0.13	2.17 ± 0.081
H0UI80|Q8IXH7|Q8IXH7-4|X6RLT1 (UniProt X6RLT1+Q8IXH7+H0UI80)	1.01 ± 0.017	0.973 ± 0.038	0.965 ± 0.024	0.968 ± 0.012	0.981 ± 0.011	0.978 ± 0.01	0.97 ± 0.039	0.95 ± 0.0096
